# In PubChem BioAssay (EPA / NIEHS):
# The source made the active and inactive calls. How the source made its calls: active means hit-call score of the fitted dose curve at least 0.9, where 1 is the maximum; inactive means score below 0.9.
# Key:
# [1] = ATG_PXRE_CIS: Attagene CIS-FACTORIAL HepG2 Assay for human Pregnane X Receptor Element (PXRE) (AID 2282957); conditions: HepG2 Attagene CIS-FACTORIAL PXRE reporter, mRNA; actives raise or lower the signal
# Summary of the method: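 Endogenous transcription factor activity in HepG2 was gauged through induction of reporter mRNA driven by a cis-regulating promoter element, sampled 24 h post-treatment. Activity was fitted in both directions against DMSO negative control.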
# [2] = ATG_Sox_CIS: Attagene CIS-FACTORIAL HepG2 Assay for human SRY-box transcription factor (SOX) (AID 2282960); conditions: HepG2 Attagene cis-factorial SOX reporter, mRNA; actives raise or lower the signal
# Summary of the method: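 HepG2, cis reporter units, 24 h exposure. Reporter mRNA: RT-PCR → FAM labelling → HpaI → CE fluorescence. Bidirectional fit vs DMSO.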
# [3] = biological target: Transcription factor Sp1 (Homo sapiens) (UniProt P08047); experiment: ATG_Sp1_CIS: Attagene CIS-FACTORIAL HepG2 Assay for human Specificity Protein 1 (Sp1) (AID 2282961); conditions: HepG2 Sp1 cis-reporter transcription, actives raise or lower the signal
# Summary of the method: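 Liver-derived HepG2 cells, cis-element reporter library, 24 h treatment; RNA isolated, cDNA amplified with reporter-specific primers, FAM-labeled fragments sized on capillary analyzer. DMSO baseline, bidirectional curve fit.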
# [4] = ATG_SREBP_CIS: Attagene CIS-FACTORIAL HepG2 Assay for human Sterol Regulatory Element Binding (SREBP) (AID 2282962); conditions: HepG2 Attagene cis-factorial SREBP reporter, mRNA; actives raise or lower the signal
# Summary of the method: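 Endogenous SREBP activity read as cis-element-driven reporter transcript in transiently transfected HepG2, 24 h post-dosing; quantified via RT-PCR plus capillary electrophoresis of fluorescent fragments. Gain or loss of signal fitted relative to DMSO baseline.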
# [5] = biological target: Signal transducer and activator of transcription 3 (Homo sapiens) (UniProt P40763); experiment: ATG_STAT3_CIS: Attagene CIS-FACTORIAL HepG2 Assay for human Signal Transducer and Activator of Transcription 3 (STAT3) (AID 2282963); conditions: HepG2, Attagene cis-factorial STAT3 reporter transcription; actives raise or lower the signal
# Summary of the method: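 Fluorescence intensity of 6-FAM-labelled reporter fragments, separated by capillary electrophoresis after RT-PCR, gave the signal. Cells were HepG2 transfected with cis-element reporter units and treated 24 h; fitting was bidirectional relative to DMSO.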
# [6] = ATG_TA_CIS: Attagene CIS-FACTORIAL HepG2 Assay for human TA Basal Promoter (AID 2282964); conditions: HepG2 Attagene CIS-factorial TA basal promoter reporter; actives raise or lower the signal
# Summary of the method: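 Multiplexed mRNA reporter assay, HepG2, 24 h. Reporter cDNA amplified, 6-FAM primer-extended, HpaI-cut, CE-sized; DMSO = negative control and baseline.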
# [7] = ATG_TCF_b_cat_CIS: Attagene CIS-FACTORIAL HepG2 Assay for human T-Cell-Factor with beta-catenin (TCF/b-cat) (AID 2282965); conditions: HepG2 TCF/beta-catenin cis-reporter transcription, actives raise or lower the signal
# Summary of the method: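 HepG2 cells transiently transfected with cis-promoter-driven multiplexed reporter units; reporter mRNA measured 24 h after dosing by RT-PCR, FAM labelling, HpaI digestion and capillary electrophoresis. Bidirectional fitting relative to DMSO baseline.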
# [8] = ATG_PPRE_CIS: Attagene CIS-FACTORIAL HepG2 Assay for human Peroxisome Proliferator-activated Response Element (PPRE) (AID 2282958); conditions: HepG2 PPRE cis-element reporter, Attagene transcription factor profiling; actives raise or lower the signal
# Summary of the method: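 PPRE activity in HepG2: transient cis-reporter transfection, 24 h compound incubation, reporter mRNA by RT-PCR and CE fluorescence; gain/loss fitted against DMSO.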
# [9] = ATG_RORE_CIS: Attagene CIS-FACTORIAL HepG2 Assay for human RAR-related Orphan Receptor Element (RORE) (AID 2282959); conditions: HepG2 Attagene cis-factorial RORE reporter, mRNA; actives raise or lower the signal
# Summary of the method: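 A 24-hour exposure of transfected HepG2 hepatoma cells precedes RNA isolation and reporter RT-PCR. Labeled products are digested with HpaI and resolved by capillary electrophoresis, with gain or loss of signal scored relative to DMSO.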
# Chain of Transcription factor Sp1 (Homo sapiens) (P08047 whole entry, looked up, the tested form may be a part): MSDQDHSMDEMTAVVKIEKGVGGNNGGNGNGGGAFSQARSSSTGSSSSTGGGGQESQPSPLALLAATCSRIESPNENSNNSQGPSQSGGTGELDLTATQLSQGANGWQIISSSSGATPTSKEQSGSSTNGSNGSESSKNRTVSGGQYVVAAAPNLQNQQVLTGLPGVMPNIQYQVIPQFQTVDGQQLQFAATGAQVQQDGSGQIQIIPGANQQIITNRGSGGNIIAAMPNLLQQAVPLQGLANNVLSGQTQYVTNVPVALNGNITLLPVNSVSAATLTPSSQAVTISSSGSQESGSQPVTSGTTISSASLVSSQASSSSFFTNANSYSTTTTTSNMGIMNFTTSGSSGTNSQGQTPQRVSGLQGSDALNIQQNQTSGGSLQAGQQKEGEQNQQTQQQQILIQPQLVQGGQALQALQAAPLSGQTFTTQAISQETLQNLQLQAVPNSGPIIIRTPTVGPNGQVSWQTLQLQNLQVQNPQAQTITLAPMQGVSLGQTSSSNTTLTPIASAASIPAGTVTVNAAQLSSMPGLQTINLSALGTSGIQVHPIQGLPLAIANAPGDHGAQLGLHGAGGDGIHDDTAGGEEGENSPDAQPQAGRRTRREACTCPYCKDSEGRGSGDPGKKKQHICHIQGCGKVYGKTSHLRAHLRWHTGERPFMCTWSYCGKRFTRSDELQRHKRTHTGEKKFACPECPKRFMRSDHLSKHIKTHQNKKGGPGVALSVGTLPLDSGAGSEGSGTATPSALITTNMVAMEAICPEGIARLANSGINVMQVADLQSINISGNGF
# Chain of Signal transducer and activator of transcription 3 (Homo sapiens) (P40763 whole entry, looked up, the tested form may be a part): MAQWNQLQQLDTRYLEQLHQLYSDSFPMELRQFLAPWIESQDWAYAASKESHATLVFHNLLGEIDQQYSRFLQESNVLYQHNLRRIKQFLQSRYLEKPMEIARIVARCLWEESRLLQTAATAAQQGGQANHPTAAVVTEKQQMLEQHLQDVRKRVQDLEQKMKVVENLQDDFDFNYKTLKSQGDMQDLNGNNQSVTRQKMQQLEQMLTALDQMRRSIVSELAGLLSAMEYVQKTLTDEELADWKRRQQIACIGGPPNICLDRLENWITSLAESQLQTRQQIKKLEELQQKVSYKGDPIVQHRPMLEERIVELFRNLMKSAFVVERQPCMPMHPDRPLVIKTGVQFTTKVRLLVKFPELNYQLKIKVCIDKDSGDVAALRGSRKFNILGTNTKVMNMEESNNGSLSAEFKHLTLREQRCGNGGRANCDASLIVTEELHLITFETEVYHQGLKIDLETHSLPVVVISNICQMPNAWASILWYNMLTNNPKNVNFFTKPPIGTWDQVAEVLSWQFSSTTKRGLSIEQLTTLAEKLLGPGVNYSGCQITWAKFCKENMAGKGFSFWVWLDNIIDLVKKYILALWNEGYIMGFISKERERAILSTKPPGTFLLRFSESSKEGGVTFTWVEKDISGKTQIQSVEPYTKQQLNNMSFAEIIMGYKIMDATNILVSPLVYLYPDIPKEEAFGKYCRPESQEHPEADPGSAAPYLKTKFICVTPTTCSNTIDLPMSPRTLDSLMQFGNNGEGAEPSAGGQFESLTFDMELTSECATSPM
SMILES,outcome [1],outcome [2],outcome [3],outcome [4],outcome [5],outcome [6],outcome [7],outcome [8],outcome [9],AC50 [1],AC50 [4],AC50 [7]
CC(c1cc2ccccc2s1)N(O)C(N)=O (centres undefined),inactive,inactive,inactive,inactive,inactive,inactive,inactive,–,–,–,–,–
NC(=O)NC1NC(=O)NC1=O (centres undefined),inactive,–,inactive,inactive,inactive,inactive,inactive,inactive,inactive,–,–,–
Clc1nc(C(Cl)(Cl)Cl)c(Cl)c(Cl)c1Cl,–,inactive,inactive,–,inactive,inactive,–,inactive,inactive,39.4 µM (active),52.5 µM (active),62.7 µM (active)
CC(C)[C@@H]1CC[C@@H](C)CC1=O,inactive,inactive,inactive,inactive,inactive,inactive,inactive,–,inactive,–,–,–
CC(C)(Oc1ccc(CCNC(=O)c2ccc(Cl)cc2)cc1)C(=O)O,–,inactive,inactive,inactive,inactive,inactive,inactive,–,inactive,–,–,–
COc1cccc(OC)c1,inactive,inactive,inactive,inactive,inactive,inactive,inactive,inactive,inactive,–,–,–
CCCCCNCCCCC,–,inactive,inactive,inactive,inactive,inactive,inactive,–,inactive,–,–,–
O=c1oc(=O)c2cc3c(=O)oc(=O)c3cc12,inactive,inactive,inactive,inactive,inactive,inactive,inactive,inactive,inactive,–,–,–
